# ChEMBL document CHEMBL3988442, “University of Dundee, Small-Polar-MMV Screening Library” (2021)
# Molecular target: T1, Aspartate--tRNA(Asp/Asn) ligase (Mycobacterium tuberculosis (strain ATCC 25618 / H37Rv)) (UniProt P9WFW3); note: in the data most compounds retested in dose-response had high values
# T1 sequence (whole entry): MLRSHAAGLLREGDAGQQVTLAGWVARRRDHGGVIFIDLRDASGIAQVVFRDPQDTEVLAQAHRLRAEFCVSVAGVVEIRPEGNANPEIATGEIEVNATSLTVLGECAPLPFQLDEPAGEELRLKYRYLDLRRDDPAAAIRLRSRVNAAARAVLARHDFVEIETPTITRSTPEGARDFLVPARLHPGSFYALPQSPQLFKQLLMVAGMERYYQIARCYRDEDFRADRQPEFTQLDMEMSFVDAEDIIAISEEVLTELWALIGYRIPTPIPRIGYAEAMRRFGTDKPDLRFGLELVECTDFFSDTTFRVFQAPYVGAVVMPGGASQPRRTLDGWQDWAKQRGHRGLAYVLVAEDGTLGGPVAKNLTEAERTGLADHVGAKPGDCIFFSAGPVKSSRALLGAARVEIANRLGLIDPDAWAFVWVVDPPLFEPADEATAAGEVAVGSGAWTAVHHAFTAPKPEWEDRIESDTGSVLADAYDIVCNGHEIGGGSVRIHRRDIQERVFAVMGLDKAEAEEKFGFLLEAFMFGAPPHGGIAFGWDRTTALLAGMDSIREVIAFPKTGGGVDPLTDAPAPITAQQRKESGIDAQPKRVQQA
# Experiment: Assay for Asp RNA synthetase-1 from Mycobacterium tuberculosis
# Assay type: functional
# Parameters: scale not given: direction of the effect not stated beside the values
# Details: 30 µM
row,SMILES,Percent Effect
1,CC(C)(CNC(=O)NCCOc1cccc(F)c1)C(N)=O,-1.21%
2,CN(C)CCO[C@@H]1CC[C@H]2[C@H]1OCCN2C(=O)CCc1ccccc1,-1.17%
3,CC(C)N1Cc2c(C(=O)N3CCOCC3)nn(C)c2C1,0.382%
4,COC(=O)c1ccc(N2CCN(CCN3CCOCC3)C(C)C2)cc1 (stereo not drawn),-8.26%
5,CC(=O)N(Cc1ncc(C)o1)C1CCN(CCCc2cnn(C)c2)C1 (stereo not drawn),6.13%
6,O=C(C1CC1)N1CCC(c2nc(O)c3c(n2)CCN(C2CCCC2)C3)C1 (stereo not drawn),-2.25%
7,Cc1nc(CN2CCCC2c2c(C)nn(C)c2Cl)no1 (stereo not drawn),-3.26%
8,COc1ccc(F)cc1C(C)NC(=O)Cn1ccc(=O)n(C)c1=O (stereo not drawn),0.602%
9,O=C(N1CCOCC1)[C@@]12CCO[C@@H]1CCN(CC1CCCCC1)C2,-2.47%
10,Cn1cccc1C(=O)N1CCc2ncnc(N3CCCC3)c2CC1,-0.927%
11,c1cc2n(n1)CC(CNCc1ccc(OCC3CC3)nc1)CN2 (stereo not drawn),0.395%
12,Cc1cc(C[C@@H]2COC[C@H]2NCc2ccc(Br)s2)on1,-1.77%
13,Cn1cc(C2CCCN2CCCc2nc(-c3cccs3)no2)cn1 (stereo not drawn),0.756%
14,CCc1[nH]ncc1C(=O)N1CCCC(n2ccnc2C(C)C)C1 (stereo not drawn),4.54%
15,Cn1cc(N2CCC(NC(=O)c3c(F)cccc3F)C2=O)cn1 (stereo not drawn),0.409%
16,Cc1nc(N2CCN(C(=O)c3ccccc3)CC2)c2c(n1)c(C)nn2C,-3.51%
17,Cc1ccc(NC2CCN(C(=O)c3cccc4ncccc34)CC2)nn1,3.98%
18,CC(=O)NCCc1ccc(S(=O)(=O)N(CC(C)C)C(C)C)s1,7.1%
19,COc1cccc2c1OCC(C(=O)N1CCC(N3CCOC3=O)CC1)C2 (stereo not drawn),-3.21%
20,COCc1nn(C(C)C)c2c1CCN(Cc1ccc(C)s1)C2,-3.6%

row,SMILES,Percent Effect
1,COCc1n[nH]/c(=N/C(=O)COc2cnc(C)cc2O)s1,-2.13%
2,CCC1CN(CCNC(C)=O)CCN1CCOC (stereo not drawn),15%
3,Cc1ncc(CNC(=O)CCc2cccc(F)c2)c(C2CCCN2C)n1 (stereo not drawn),1.77%
4,CC(C)c1nc(C2CCCN2C(=O)c2ccc(N(C)C)nn2)no1 (stereo not drawn),5.45%
5,CCCc1n[nH]c(C2CN(C(=O)CCCn3cccn3)CCO2)n1 (stereo not drawn),-0.947%
6,COCCC(=O)N1CCC2(COCc3c(C)nc(NCC4CC4)nc32)C1 (stereo not drawn),1.96%
7,Cc1cccc(OCCC(=O)N2CCN(S(=O)(=O)N(C)C)CC2)c1C,-1.74%
8,COCCN1CCCN(C(=O)NC(C)Cn2cccn2)CC1 (stereo not drawn),1.3%
9,COc1ccccc1NC(=O)NCC(O)(c1ccccc1)C1CC1 (stereo not drawn),-6.53%
10,O=C(Nc1ccccn1)N(CCO)Cc1ccsc1,-3.79%
11,CCNC(=O)c1nnc2ccc(N3CCOCC3)cc2n1,0.9%
12,Cc1noc(C(C)C)c1C(=O)NCCCN1CCCC1,5.49%
13,O=C(C1=CCCC1)N1C[C@H](Oc2cccnc2)[C@H]2OCCC[C@H]21,-2.63%
14,Cn1nc2c(cc1=O)CN(Cc1nc(-c3cccs3)no1)CC2,1.81%
15,CC(CNC(=O)N1CCN(c2cnccn2)CC1)Cc1cccs1 (stereo not drawn),0.324%
16,CS(=O)(=O)c1ccccc1C(=O)NCC1Cc2ccccc2O1 (stereo not drawn),9.98%
17,O=C(CCC1CCCO1)NCc1ccnc(-n2cccn2)c1 (stereo not drawn),7.84%
18,O=C(c1cnc(-c2cccs2)s1)N1CCCN2CCCC2C1 (stereo not drawn),8.86%
19,Cc1cccc(C(=O)N2CCC(Cc3cnc4[nH]ccc4c3)CC2)n1,4.87%

# Molecular target: Shiga toxin 2 (Escherichia coli O157:H7) (UniProt P09385+P09386)
# Experiment: E. coli 0.157:H7 Shiga Toxin SOP - stx2 screening assay
# Assay type: functional
# Parameters: scale not given: direction of the effect not stated beside the values
# Details: 30 µM
row,SMILES,Percent Effect
1,CC(C)(CNC(=O)NCCOc1cccc(F)c1)C(N)=O,28.8%
2,CN(C)CCO[C@@H]1CC[C@H]2[C@H]1OCCN2C(=O)CCc1ccccc1,-27.7%
3,CC(C)N1Cc2c(C(=O)N3CCOCC3)nn(C)c2C1,5.36%
4,COC(=O)c1ccc(N2CCN(CCN3CCOCC3)C(C)C2)cc1 (stereo not drawn),32.4%
5,CC(=O)N(Cc1ncc(C)o1)C1CCN(CCCc2cnn(C)c2)C1 (stereo not drawn),-33.8%
6,O=C(C1CC1)N1CCC(c2nc(O)c3c(n2)CCN(C2CCCC2)C3)C1 (stereo not drawn),-11.5%
7,Cc1nc(CN2CCCC2c2c(C)nn(C)c2Cl)no1 (stereo not drawn),18.6%
8,COc1ccc(F)cc1C(C)NC(=O)Cn1ccc(=O)n(C)c1=O (stereo not drawn),-12.8%
9,O=C(N1CCOCC1)[C@@]12CCO[C@@H]1CCN(CC1CCCCC1)C2,-36.5%
10,Cn1cccc1C(=O)N1CCc2ncnc(N3CCCC3)c2CC1,-8.7%
11,c1cc2n(n1)CC(CNCc1ccc(OCC3CC3)nc1)CN2 (stereo not drawn),-66.4%
12,Cc1cc(C[C@@H]2COC[C@H]2NCc2ccc(Br)s2)on1,4.69%
13,Cn1cc(C2CCCN2CCCc2nc(-c3cccs3)no2)cn1 (stereo not drawn),6.08%
14,CCc1[nH]ncc1C(=O)N1CCCC(n2ccnc2C(C)C)C1 (stereo not drawn),5.75%
15,Cn1cc(N2CCC(NC(=O)c3c(F)cccc3F)C2=O)cn1 (stereo not drawn),-11.8%
16,Cc1nc(N2CCN(C(=O)c3ccccc3)CC2)c2c(n1)c(C)nn2C,-31%
17,Cc1ccc(NC2CCN(C(=O)c3cccc4ncccc34)CC2)nn1,-2.02%
18,CC(=O)NCCc1ccc(S(=O)(=O)N(CC(C)C)C(C)C)s1,-42.2%
19,COc1cccc2c1OCC(C(=O)N1CCC(N3CCOC3=O)CC1)C2 (stereo not drawn),17%
20,COCc1nn(C(C)C)c2c1CCN(Cc1ccc(C)s1)C2,-26.4%

row,SMILES,Percent Effect
1,COCc1n[nH]/c(=N/C(=O)COc2cnc(C)cc2O)s1,-48.9%
2,CCC1CN(CCNC(C)=O)CCN1CCOC (stereo not drawn),16.5%
3,Cc1ncc(CNC(=O)CCc2cccc(F)c2)c(C2CCCN2C)n1 (stereo not drawn),-9.03%
4,CC(C)c1nc(C2CCCN2C(=O)c2ccc(N(C)C)nn2)no1 (stereo not drawn),18.3%
5,CCCc1n[nH]c(C2CN(C(=O)CCCn3cccn3)CCO2)n1 (stereo not drawn),-21.7%
6,COCCC(=O)N1CCC2(COCc3c(C)nc(NCC4CC4)nc32)C1 (stereo not drawn),0.582%
7,Cc1cccc(OCCC(=O)N2CCN(S(=O)(=O)N(C)C)CC2)c1C,-7.47%
8,COCCN1CCCN(C(=O)NC(C)Cn2cccn2)CC1 (stereo not drawn),-9.78%
9,COc1ccccc1NC(=O)NCC(O)(c1ccccc1)C1CC1 (stereo not drawn),-12.2%
10,O=C(Nc1ccccn1)N(CCO)Cc1ccsc1,31.7%
11,CCNC(=O)c1nnc2ccc(N3CCOCC3)cc2n1,-20.2%
12,Cc1noc(C(C)C)c1C(=O)NCCCN1CCCC1,-21.7%
13,O=C(C1=CCCC1)N1C[C@H](Oc2cccnc2)[C@H]2OCCC[C@H]21,-10.5%
14,Cn1nc2c(cc1=O)CN(Cc1nc(-c3cccs3)no1)CC2,3.81%
15,CC(CNC(=O)N1CCN(c2cnccn2)CC1)Cc1cccs1 (stereo not drawn),-14.3%
16,CS(=O)(=O)c1ccccc1C(=O)NCC1Cc2ccccc2O1 (stereo not drawn),-13%
17,O=C(CCC1CCCO1)NCc1ccnc(-n2cccn2)c1 (stereo not drawn),21.6%
18,O=C(c1cnc(-c2cccs2)s1)N1CCCN2CCCC2C1 (stereo not drawn),1.08%
19,Cc1cccc(C(=O)N2CCC(Cc3cnc4[nH]ccc4c3)CC2)n1,5.08%
